The AC50 is the concentration at which the activity in the assay is half-maximal.

Drawing on PubChem BioAssay (EPA / NIEHS), this text covers AC50 and outcome for 20 compounds.

Inconclusive results are not listed. Calls of active or inactive are those of the source. Rule for the calls, unless noted: active = hit-call score of the fitted dose curve at least 0.9, where 1 is the maximum; inactive = score below 0.9.

Experiment [1] can be described thus: CCTE_Shafer_MEA_acute_spike_number: CCTE's Neural Acute Assay for Total Number of Spikes, Shafer Lab (AID 2284008).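 For AC50: curve fitted for decrease in spike count so AC50 reflects inhibitors.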 An outline of the steps:
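Rat primary cortical neurons on 48-well MEA plates, DIV 13 or 15, at 37 C. 40 min baseline then 40 min with compound (0.03-40 uM); spikes detected at 8x rms noise, expressed as percent change from baseline.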

A short description of experiment [2]: CCTE_Shafer_MEA_acute_firing_rate_mean: CCTE's Neural Acute Assay for Mean Firing Rate, Shafer Lab (AID 2284009).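 Note: analyzed for loss of signal so actives lower firing rate relative to DMSO.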 An outline of the steps:
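Spontaneous spiking of primary rat cortical networks, DIV 13/15, 37 C. Compound 0.03-40 uM, n ≥3 wells; 40 min baseline vs 40 min treated. Endpoint fitted in loss-of-signal direction against DMSO.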

A short description of experiment [3]: CCTE_Harrill_HTTr_Viability_MCF7: CCTE's 6-hour Cell Viability Assessment for the High-Throughput Transcriptomics (HTTr) Platform, in MCF-7 cells cultured in DMEM + 10% fetal bovine serum, Harrill Lab (AID 2284010). The method in brief: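 Eight-point concentration series, six-hour exposure. Propidium iodide exclusion imaged to assess membrane integrity as a cytotoxicity readout; bidirectional fitting was done with DMSO as negative control and activity baseline.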

Experiment [4] in a line: CCTE_Harrill_HTTr_Apoptosis_MCF7: CCTE's 6-hour Apoptosis Assessment for the High-Throughput Transcriptomics (HTTr) Platform, in MCF-7 cells cultured in DMEM + 10% fetal bovine serum, Harrill Lab (AID 2284011). An outline of the steps: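 MCF-7 cells in DMEM + 10% FBS exposed 6 h to chemicals over an eight-point dilution series. Caspase-3/7 activation imaged by high-content CellEvent Green staining; fitted bidirectionally versus DMSO.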

A short description of experiment [5]: CCTE_Harrill_HTTr_CellCount_MCF7: CCTE's Cell Proliferation Assessment for the High-Throughput Transcriptomics (HTTr) Platform, Harrill Lab (AID 2284012; active = hit-call score of the fitted dose curve at least 0.9, where 1 is the maximum;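 note: count of Hoechst-stained nuclei per well by high-content imaging in MCF-7 cells; cells exposed to compound for six hours; intended direction is loss of nuclei count meaning fewer cells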). An outline of the steps:
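For this full-screen endpoint, MCF-7 cultures received eight compound dilutions for six hours. Well nuclei counts from Hoechst imaging were analyzed relative to DMSO.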

Experiment [6] can be described thus: CCTE_Shafer_MEA_acute_burst_number: CCTE's Neural Acute Assay for Single-Electrode Bursts, Shafer Lab (AID 2284013). The method in brief: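 Burst totals were derived with adaptive spike detection (8x rms threshold) on filtered signals from rat cortical cultures; change relative to pre-treatment baseline after 40-min compound exposure (0.03-40 uM) was fitted in the negative direction against DMSO.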

Experiment [7] is described as follows: CCTE_Shafer_MEA_acute_burst_duration_mean: CCTE's Neural Acute Assay for Mean Burst Duration, Shafer Lab (AID 2284014).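 Note: hits are decreases in mean burst duration relative to DMSO controls.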 An outline of the steps: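 Acute exposure of mature rat cortical networks (DIV 13 or 15) grown on microelectrode arrays to 0.03-40 uM compound. Mean burst duration compared with the 40-min pre-dose baseline over a 40-min post-dose recording at 37 C.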

Experiment [8] in a line: CCTE_Shafer_MEA_acute_per_burst_spike_number_mean: CCTE's Neural Acute Assay for Average Number of Spikes Per Burst, Shafer Lab (AID 2284015).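 Note: hits are decreases in mean spikes per burst versus baseline.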 An outline of the steps: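 Percent change in mean spikes per single-electrode burst is compared between a 40 min baseline and a 40 min recording with compound (0.03-40 uM). Cultures were rat cortical neurons on MEA plates at DIV 13 or 15, recorded at 37 C, with DMSO as the negative control.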

The nature of experiment [9]: CCTE_Shafer_MEA_acute_burst_percentage_mean: CCTE's Neural Acute Assay for Percentage of Spikes in a Burst, Shafer Lab (AID 2284017).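 For AC50: curve fitted for loss of signal so potency reflects decreased burst percentage.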 An outline of the steps: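 Well-level mean burst percentage from a 40-min recording after compound (0.03-40 uM) expressed as percent change from a 40-min baseline at 37C. Cultures: primary rat cortical neurons on MEA, dosed on DIV 13 or 15; fitted downward relative to DMSO.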

A short description of experiment [10]: CCTE_Shafer_MEA_acute_burst_percentage_std: CCTE's Neural Acute Assay for Standard Deviation of Burst Percentage, Shafer Lab (AID 2284018).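 Note: fitted in the negative direction so actives lower burst percentage SD.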 The method in brief:
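Primary rat cortical neurons on 16-electrode MEA wells were recorded 40 min at baseline (DIV 13 or 15), then 40 min after compound (0.03-40 uM), at 37 C. Well value is SD across electrodes of spikes-in-bursts/total spikes; endpoint is percent change, DMSO-referenced.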

Experiment [11] can be described thus: CCTE_Shafer_MEA_acute_per_network_burst_spike_number_mean: CCTE's Neural Acute Assay for Average Number of Spikes in a Network Burst, Shafer Lab (AID 2284019).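 For AC50: curve fitted for loss of signal so actives reduce spikes per network burst.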 The method in brief:
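Acute exposure of rat primary cortical networks (DIV 13/15) on MEAs; adaptive spike detection at 8x rms noise, 37 C. Percent change in spikes per network burst after 40 min with compound (0.03-40 uM), negative direction vs DMSO.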

A short description of experiment [12]: CCTE_Shafer_MEA_acute_per_network_burst_spike_number_std: CCTE's Neural Acute Assay for Standard Deviation of Number of Spikes in a Network Burst, Shafer Lab (AID 2284020).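 Note: fitted for decrease in spike-number SD versus DMSO so actives lower it.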 An outline of the steps:
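Acute MEA exposure, rat cortical neurons, 0.03-40 uM. Per-well % change versus own baseline; DMSO as negative control.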

The nature of experiment [13]: CCTE_Shafer_MEA_acute_per_network_burst_electrodes_number_mean: CCTE's Neural Acute Assay for Mean Number of Electrodes in a Network Burst, Shafer Lab (AID 2284021).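 Note: curves fitted for decreases only so hits reduce electrodes per burst.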 An outline of the steps: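 Rat primary cortical neurons on 48-well MEAs, DIV 13 or 15, were treated at 0.03-40 uM. Spikes were detected at 8x rms noise and recorded at 37 C. The mean electrodes per network burst in a 40 min exposure recording was expressed as percent change from a 40 min baseline.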

The nature of experiment [14]: CCTE_Shafer_MEA_acute_cross_correlation_area: CCTE's Neural Acute Assay for Area of Cross Correlation, Shafer Lab (AID 2284024).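 Note: curves fitted for loss of cross-correlation area so actives lower synchrony.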 An outline of the steps:
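Rat primary cortical neurons on 48-well MEA, DIV 13 or 15; compounds 0.03-40 uM. Baseline and post-exposure 40 min recordings at 37 C; percent change in area under pooled inter-electrode cross-correlation near zero lag, relative to DMSO.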

Experiment [15] in a line: CCTE_Shafer_MEA_acute_cross_correlation_HWHM: CCTE's Neural Acute Assay for Cross Correlation at Half Width at Half Maximum, Shafer Lab (AID 2284026).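 For outcome: spontaneous network firing of rat primary cortical neurons on multiwell microelectrode arrays.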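 Note: hits are a decrease in cross-correlogram half width relative to DMSO.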 An outline of the steps: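 Rat primary cortical neurons on 48-well MEA plates; 40-min baseline and 40-min post-exposure recordings at 37 C on DIV 13 or 15, compounds 0.03-40 uM. Spikes detected at 8x rms noise; percent change in cross-correlogram HWHM per well vs baseline.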

Experiment [16] in a line: CCTE_Simmons_MITO_max_resp_rate: CCTE's HepG2 Seahorse XF Respirometric Screening Assay at Maximal Respiratory State [uncoupled], Simmons Lab (AID 2284002). The note with it: actives raise or lower the signal. The method in brief:
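HepG2 oxygen consumption measured on Seahorse XF after FCCP uncoupling, following test compound injection; 7 concentrations from 125 nM to 100 uM final. Readings every 6 min over 72 min, three biological replicates; bidirectional fit versus DMSO.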

The nature of experiment [17]: CCTE_Simmons_MITO_inhib_resp_rate: CCTE's HepG2 Seahorse XF Respirometric Screening Assay at Inhibited Respiratory State [full ETC block], Simmons Lab (AID 2284006). The note with it: actives raise or lower the signal. An outline of the steps: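 Test chemicals at seven final concentrations (125 nM–100 uM) in three biological replicates, with DMSO as vehicle. HepG2 oxygen consumption was then tracked on a Seahorse XF96 for 72 min through FCCP and rotenone/antimycin A phases, with the inhibited-phase rate as the endpoint.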

A short description of experiment [18]: CCTE_Simmons_MITO_viability: CellTiter-Glo Viability Assessment for CCTE's HepG2 Seahorse XF Respirometric Screening Assay [post-hoc], Simmons Lab (AID 2284007; active = hit-call score of the fitted dose curve at least 0.9, where 1 is the maximum;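 for AC50: cells exposed to chemical for 90 min before the ATP read; actives lower ATP signal relative to DMSO baseline meaning reduced viability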). The method in brief:
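Post-hoc viability check on the HepG2 respirometry plates: luciferase-based ATP signal measured once, after 90 min compound exposure spanning 125 nM–100 uM final. Activity was referenced to DMSO as baseline.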
Background: Cellular ATP, detected with luciferase, serves as a proxy for viable cell number.

As to `COC(=O)[C@H]1[C@H]2C[C@@H]3c4[nH]c5cc(OC)ccc5c4CCN3C[C@H]2C[C@@H](OC(=O)c2cc(OC)c(OC)c(OC)c2)[C@@H]1OC`, the AC50 is 1.03 µM (active) in experiment [1]; 1.04 µM (active) in experiment [2]; 0.82 µM (active) in [6]; 0.582 µM (active) in experiment [8]; 34.3 µM (active) in experiment [9]; 0.808 µM (active) in [11]. In addition, the AC50 in experiment [12] and in experiment [15] was 20 µM (active) in each case. Besides, the outcome in experiment [3], in experiment [4], in experiment [5], in [7], in experiment [10] and in [13] was inactive. Also, the result in [14] was inactive.

Regarding `CSc1ccc(Oc2ccc(S(N)(=O)=O)cc2CN(C)C)cc1C`, the result in experiment [1], in [2], in experiment [3], in [4], in experiment [5] and in experiment [6] was inactive. The compound was called inactive in experiment [7], in experiment [11], in [12], in experiment [13] and in experiment [14]. Moreover, the AC50 in experiment [8] is 36 µM (active); in experiment [9] it was 31.8 µM (active); in experiment [10] it was 32.1 µM (active); in [15], 31.7 µM (active).

On to `CCCCCCC(C=O)=Cc1ccccc1`, for which the result in experiment [16], in [17], in experiment [18], in experiment [3] and in experiment [5] was inactive.

Turning to `O=C1OC(c2ccc(O)cc2)(c2ccc(O)cc2)c2ccccc21`, the result in experiment [16], in experiment [17], in [1], in experiment [2], in experiment [3] and in [5] was inactive. Also, the outcome in [6], in experiment [7], in experiment [8], in [10], in experiment [11] and in experiment [13] was inactive. Further, the result in [14] and in [15] was inactive. Further, the half-maximal activity concentration (AC50) in [18] is 9.92 µM (active); in experiment [9], 24.6 µM (active); in experiment [12], 20 µM (active).

For the compound `CCCC(=O)O`, the compound was classed as inactive in [1], in experiment [2], in experiment [3], in experiment [4], in experiment [5] and in experiment [6]. Moreover, the compound was classed as inactive in experiment [7], in [8], in [9], in [10], in experiment [11] and in experiment [12]. Besides, the outcome in experiment [13], in [14] and in experiment [15] was inactive.

Regarding `CC(=O)O[C@]1(C(C)=O)CC[C@H]2[C@@H]3C=C(Cl)C4=CC(=O)[C@@H]5C[C@@H]5[C@]4(C)[C@H]3CC[C@@]21C`, the AC50 is 28.1 µM (active) in [16] and 23 µM (active) in experiment [18]. The result in experiment [17], in [3] and in experiment [5] was inactive.

On to `c1ccc2occc2c1`, for which the result in [1], in experiment [2], in experiment [3], in experiment [4], in experiment [5] and in experiment [6] was inactive. Also, the outcome in [7], in experiment [8], in [9], in [10], in experiment [11] and in [12] was inactive. In addition, the call in experiment [13], in experiment [14] and in experiment [15] was inactive.

On to `CC(C)(O)c1ccc(CNC(=O)c2cccnc2Oc2ccc(F)cc2)cc1`, for which the AC50 in experiment [16] is 18.6 µM (active). The outcome in experiment [17], in [18], in experiment [3] and in [4] was inactive.

In the case of `CN(C)C(=O)NC1(c2ccccc2)CCN(CCC[C@]2(c3ccc(Cl)c(Cl)c3)CCCN(C(=O)c3ccccc3)C2)CC1`, the compound was called inactive in experiment [1], in experiment [2], in experiment [3], in [4], in experiment [6] and in experiment [11]. Further, the AC50 in [7] is 1.07 µM (active); in [8] it was 9.1 µM (active); in experiment [9], 7.4 µM (active); in experiment [10], 1.83 µM (active); in experiment [12], 7.62 µM (active); in experiment [13], 2.99 µM (active). For the same compound, the AC50 in [14] was 0.00118 µM (active); in experiment [15], 8.86 µM (active).

In the case of `O=C1O[C@H]([C@H](O)CO)C(O)=C1O`, the outcome in [3] was inactive.

On to `Cc1occc(=O)c1O`, for which the result in experiment [3] and in experiment [4] was inactive.

In the case of `O=C(O)CC(O)(CC(=O)O)C(=O)O`, in [3], the result was inactive.

For `Oc1ccccc1O`, the result in experiment [3] and in experiment [4] was inactive.

As for `CCCCc1nc2cccnc2n1Cc1ccc(-c2ccccc2-c2nnn[nH]2)cc1`, the outcome in [3] and in [4] was inactive.

Turning to `NCCOCCOCCN`, the outcome in experiment [3] and in experiment [4] was inactive.

Turning to `S=c1[nH]c2ccccc2s1`, the result in experiment [3], in [4] and in experiment [5] was inactive.

`CC(=O)OCC(COC(C)=O)OC(C)=O`: the outcome in experiment [3] and in experiment [4] was inactive.

With `NC(=Nc1ccccc1)Nc1ccccc1`, the half-maximal activity concentration (AC50) was 2.02 µM (active) in experiment [1]; 2.03 µM (active) in experiment [2]; 1.53 µM (active) in experiment [6]; 29.5 µM (active) in experiment [9]; 20 µM (active) in experiment [15]. In addition, the result in experiment [3], in experiment [7], in experiment [8], in experiment [10], in [11] and in experiment [12] was inactive. In addition, the outcome in experiment [13] and in experiment [14] was inactive.

Take `COC(=O)CCCC(=O)OC`: the outcome in experiment [3] was inactive.

On to `OCC(O)CO`, for which the result in experiment [3] was inactive.
